# Source: PubChem (National Center for Advancing Translational Sciences (NCATS))
# Hits are enriched below; roughly 19% of the tested compounds scored in any of these assays.
# MARV entry inh: blocks Marburg virus binding to or entry into cells; Marburg virus pseudotyped entry inhibition, cell reporter; Potency, µM (titrated, usually from 37.8 µM), for the others: at the highest dose activity change, negative = inhibition, actives largely listed as inhibitors; 1.8% of 300,000 active; calls by dose curve; tested in HEK293 cells; also: potency is read from the fitted curve at half-maximal effect; % is scaled to controls: 0 for no effect and ±100 for the full control effect
# Lassa entry inh: Lassa virus entry inhibition. Lassa virus pseudotype entry inhibition, cell reporter. Potency, µM (top dose mostly 37.9 µM), for the others: at the top dose activity change, negative = inhibition, usual class: inhibitors. 1.2% of 300,000 active. AID 540256; calls by dose curve; tested in HEK293 cells; also: potency is read from the fitted curve at half-maximal effect; % is scaled to controls: 0 for no effect and ±100 for the full control effect; nearly all actives have a fitted effect of over 50% in size
# Pf growth 96h: inhibits malaria parasite growth, 96 h. P. falciparum luciferase reporter growth, 96 h. Potency, µM (doses to about 28.7 µM), without a hit: at the top dose activity change, negative = inhibition, usual class: inhibitors. 6.9% of 320,000 active. AID 504834; also: potency is read from the fitted curve at half-maximal effect; % is scaled to controls: 0 for no effect and ±100 for the full control effect
#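 Delayed-death screen, second-generation endpoint: infected erythrocytes, 2% hematocrit, 0.05% parasitemia final; 96 hours at 37 C, 5% CO2; luciferase detection reagent; luminescence decrease equals reduced growth.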
# Pf growth 48h: inhibits P. falciparum growth in the first generation, 48 h; P. falciparum luciferase growth in erythrocytes, 48 h; AID 504832; Potency, µM (doses to about 28.7 µM), inactives show at the highest dose activity change, negative = inhibition, usual class: inhibitors; 5.9% of 310,000 active; also: potency is read from the fitted curve at half-maximal effect; % is scaled to controls: 0 for no effect and ±100 for the full control effect
#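 Cell-based growth assay: transgenic P. falciparum expressing firefly luciferase, cultured in red cells within RPMI 1640 containing 0.5% w/v Albumax, 24 mM bicarbonate and gentamycin. A drop in luciferase activity indicates inhibition.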
# CHX counter: counter-screen for Shiga toxin inhibitors: cycloheximide protein synthesis inhibition; max response, %; cell reporter, cycloheximide protein synthesis inhibition counterscreen; 12% of 300,000 active; in the data active = max response mostly above about 13%, no sharp cut-off; inactive = mostly below about 14%; also: read at 38.3 µM for the half of the compounds with a filed dose; 0% is about no effect
# Shiga toxin inh: inhibitors of Shiga toxin in Vero cells; Vero cells, Shiga toxin protein synthesis inhibition reporter; inhibition, % at 38.7 µM; 9.2% of 290,000 active; AID 2315; in the data active = inhibition mostly above about 28%, no sharp cut-off; inactive = mostly below about 43%; also: 0% is about no effect
# The depositor's hits bear a star; i = inactive; ? = inconclusive; · = not tested or not shown; [ ] = another dose, or the depositor's remark. Unless noted, calls follow the shape of the dose curve; as a rule, active = well fitted inhibition curve with a large enough effect; inconclusive = small, poorly fitted or top-dose-only effect, or another doubt; inactive = no such curve, though single readings can be large or run the other way.
SMILES,MARV entry inh,Lassa entry inh,Pf growth 96h,Pf growth 48h,CHX counter,Shiga toxin inh
FC(F)Oc1ccc(-n2cc(-c3ccccc3)[n+]3c2CCCCC3)cc1,?,?,?,1.2µM*,0,17
CCOC(=O)C1(Cc2ccccc2)CCN(Cc2ccc(COC)o2)CC1,-17%[46.1 µM],-1%,?,-8%,0,-15
CCOC(=O)c1c(-c2cccs2)csc1NC(C)=O,0%,-15%,?,-14%,-2,-5
Cc1ccc(C(=O)OC(C)C(=O)NC2CCCCC2C)cc1S(=O)(=O)N1CCOCC1 (stereo unspecified),-6%,-10%,-8%,?,1,-6
O=C(c1c[nH]c2ccc(S(=O)(=O)Nc3ccccc3F)cc2c1=O)N1CCCCCC1,-5%[46.1 µM],8%[46.1 µM],·,·,·,·
Cc1nc2c(-c3ccc(F)cc3)cnn2c(N)c1-c1ccccc1,·,·,-52%,4%[0.00184 µM],59*,140*
O=C(c1cccc(S(=O)(=O)N2CCc3ccccc3C2)c1)N1CCN(c2ccccc2)CC1,?,16µM*,?,-8%,-5,3
Cc1ccc(NC(=O)CN(C)CCOc2ccccc2)c([N+](=O)[O-])c1,0%[46.1 µM],20%[46.1 µM],33%,0%,-3,-5
COc1cccc(C(=O)NC(Cc2ccccc2)c2ccc3c(c2)OCCCO3)c1 (stereo unspecified),?,?,3.3µM*,·,2,-3
Nc1ccc(C(=O)Nc2ccc3nc(-c4cccnc4)[nH]c3c2)cc1,-22%,5%,57%,?,-1,-12
O=S(=O)(c1ccc(F)c(F)c1F)N1CCN(C(=S)Nc2ccccc2)CC1,?,-21%,?,2.3µM*,-1,-11
N=C1Sc2ccccc2C2=NCCCN12,1.6µM*,·,·,·,·,·
CCSc1nnc(NC(=O)CC)s1,·,·,-34%,·,-4,-8
CCc1nc(Nc2cccc(OC)c2)c2oc3ccccc3c2n1,2%,2%,?,?,22*,27
CCOC(=O)c1ccc(NC(=O)N(CC)CC)cc1,-5%,9%,-10%,110%,37*,62*
Cc1ccc(NC(=O)c2ncn(-c3ccccc3)n2)cc1Cl,?,2%[46.1 µM],·,·,·,·
CC(C)(CN1CCNCC1)NS(=O)(=O)c1ccc(Cl)cc1,·,·,?,9.3µM*,·,·
CC(=O)OC(=C(OC(C)=O)c1ccccc1)c1ccccc1,-1%[46.1 µM],9%[46.1 µM],·,·,·,·
Nc1nc(Nc2ccccc2)nc(NC2CCCCC2)c1[N+](=O)[O-],?,?,13µM*,?,-4,-6
C(=C\c1ccco1)/c1nc2ccccc2[nH]1,·,·,0%,18%,50*,70*
COc1ccc(C(=O)Cc2cc(OC)c(OC)cc2[N+](=O)[O-])c(OC)c1,0%,10%,?,?,11,-8
O=C(O)c1cccc(Cn2c(Cl)c(/C=N/NC(=O)c3ccccc3O)sc2=O)c1,·,·,-4%,43%,17*,31
Cc1ccc(C(=O)Oc2cc(N)n(S(=O)(=O)c3ccc(C)cc3)n2)cc1,-1%,?,41%,-3%,0,1
COc1cc(Cl)ccc1OCc1cc(C(=O)N2CCN(C)CC2)no1,·,·,?,10%,8,7
CN(C(=O)CCNC(=O)N1CC(=O)Nc2ccccc21)C1CCCCC1,2%[46.1 µM],3%[46.1 µM],4%,-5%,2,-6
SMILES,MARV entry inh,Lassa entry inh,Pf growth 96h,Pf growth 48h,CHX counter,Shiga toxin inh
CC(Oc1ccc(Cl)cc1Cl)C(=O)NCCC1=CCCCC1 (stereo unspecified),-4%,-3%,?,-28%,-1,-7
CC1=Nc2ccccc2/C1=C/c1sc(=N)n(-c2nccs2)c1O,10µM*,10µM*,12%,?,2,-14
Cc1nc(N/N=C/c2ccc(O)cc2O)cc(N2CCOCC2)n1,2.8µM*,?,?,?,9,3
Cc1[nH]c2ccccc2c1C(=O)CN1CCN(C2CCCCC2)CC1,·,·,-20%,?,-3,-11
O=C(NCc1ccccc1)c1cc(-c2cccs2)on1,-4%,19%,3%,49%,43*,77*
O=C(NN1CCCCC1)c1ccc(COc2ccc(Cl)cc2)cc1,-5%[46.1 µM],-13%[46.1 µM],?,6%,-3,-6
O=C(c1ccco1)N1CCN(C(=O)c2cc(=O)[nH]c3ccccc23)CC1,·,·,7%,-20%,·,·
COc1ccccc1C=NN1C(=O)CSC1=S,21%,7%[46.1 µM],·,·,·,·
O=C(COC(=O)c1ccco1)c1ccc(Cl)cc1,?,7%[46.1 µM],-6%,11%,29*,104*
O=C(COC(=O)CNS(=O)(=O)c1ccc2ccccc2c1)Nc1ccc2c(c1)OCO2,12%,2%,28%,4%,-3,-9
Cc1cccc(CSc2nnc(-c3ccccn3)n2N)c1,4%,9%,?,33%,18*,36
O=C(Nc1ccc(Oc2cccnc2)cc1)C1CCCCN1Cc1ccc(CO)o1 (stereo unspecified),-2%,-21%,17%,-15%,-3,-3
COc1ccc(NC(=O)COc2ccc(/C=N/NC(=O)c3cccnc3)cc2OC)cc1,?,5%,28%,9%,10,32*
Fc1ccccc1OCCSc1nnnn1-c1ccccc1,?,?,39%,350%,47*,84*
COC(=O)CCc1sc(Nc2ccccc2)nc1-c1ccc(OC)cc1,1%,8%,2%,128%,23*,91*
CCOc1ccc(/C=C2/SC(=S)N(CCC(=O)Nc3ccc(C(=O)O)cc3)C2=O)cc1,·,·,0%,43%,-2,-16
CC(C)c1nc2cc(C(=O)N3CCNC(=O)C3c3cccc(F)c3)ccc2o1 (stereo unspecified),·,·,6%,-11%,12*,54
Cn1c(SCC(=O)N2CCN(S(=O)(=O)c3ccc(Cl)cc3)CC2)nc2ccccc21,-18%,?,10µM*,·,-2,6
Cc1ccc(NC(=O)CN2CCCC2)c2c1CC(C)(C)O2,?,2%[46.1 µM],-8%,0%,2,-5
C=C(C)c1cccc(C(C)(C)NC(=O)Nc2ccc(OC)cc2)c1,·,·,?,-23%[5.75 µM],-5,28
